In PubChem BioAssay:
Calls of active or inactive are those of the source. Cut-off read from the data, not from the text of the source, unless noted: active = inhibition above about 80%; inactive = the rest.

Key:
[1] = viability loss with induced miR-34 in A549 – imaging, A549 dox-inducible miR-34, nuclei and caspase counts, primary screen (AID 1347080;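 active = compounds whose cell count with miR-34 switched on is under 0.7 times the count with it off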); details: A549 miR-34 inducible, Hoechst nuclei count, 48 h
[2] = MELAS cybrid and Rieske KO viability enhancers – cell-based, MELAS cybrids, Rieske KO mouse fibroblasts, CellTiter-Glo, primary screen (AID 1508586); details: low glucose;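 note: z relative to plate mean and SD of compound and empty wells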
[3] = growth inhibition, single agent or in combination, cell-based, chromothripsis tumors, cisplatin or BGB combos (AID 1671449); details: LFS_MB_P medulloblastoma cells;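 note: cells exposed for 96 hours; 0% = vehicle DMSO and 100% = killing by high DMSO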
[4] = growth inhibition, single agent and combos, cell-based, chromothripsis tumors, cisplatin or BGB combos (AID 1671450); details: HDN33 neuroblastoma cells, stronger effect = higher value;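 note: cells exposed to compound for four days; 0% = vehicle DMSO and 100% = cell killing by high DMSO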
[5] = growth inhibition, single agents and combos, ICB984, cell-based, cisplatin or BGB combos, synergistic combos for chromothripsis tumors (AID 1671451; call rule not given here;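 note: cells exposed for 96 hours before readout; 0% = vehicle DMSO and 100% = killing by high DMSO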); details: ICB984 medulloblastoma cells, drug combinations, stronger effect = higher value
[6] = growth inhibition, single agents and combos, LFS_MB_1R, cell-based, cisplatin or BGB combos, synergistic combos for chromothripsis tumors (AID 1671452); details: LFS_MB_1R medulloblastoma cells, stronger effect = higher value;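 note: cells exposed for 96 hours before readout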
[7] = growth inhibition, single agents and combos, HTB85, cell-based, BGB or cisplatin IC20 combos, synergistic combos for chromothripsis tumors (AID 1671453); details: HTB85 osteosarcoma cells, drug combinations, stronger effect = higher value;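 note: cells exposed for 96 hours before readout; 0% = vehicle DMSO and 100% = high DMSO killing control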
[8] = growth inhibition, single agents and combos, CRL2098, cell-based, BGB or cisplatin IC20 combos, synergistic combos for chromothripsis tumors (AID 1671454); details: CRL2098 osteosarcoma cells, drug combinations, stronger effect = higher value;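 note: cells exposed for 96 h before readout; 0% = vehicle DMSO and 100% = killing by high DMSO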
[9] = growth inhibition, single agents and combos, HD-MB03, cell-based, BGB or cisplatin IC20 combos, synergistic combos for chromothripsis tumors (AID 1671455; in the data active = inhibition above about 83%;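 note: 0% = vehicle DMSO and 100% = high DMSO as cytotoxic control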); details: HD-MB03 medulloblastoma cells, stronger effect = higher value
[10] = growth inhibition, single agents and combos, UWB1.289, cell-based, BGB or cisplatin combos, synergistic combos for chromothripsis tumors (AID 1671456); details: UWB1.289 ovarian carcinoma cells, stronger effect = higher value;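 note: cells exposed to compound for four days; 0% = vehicle DMSO and 100% = killing by high DMSO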
[11] = growth inhibition, single agents and combos, LFS_MB_2R, cell-based, cisplatin combos, synergistic combos for chromothripsis tumors (AID 1671457); details: LFS_MB_2R medulloblastoma cells, stronger effect = higher value;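 note: cells exposed to compound for four days before readout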
[12] = growth inhibition, MDA-MB-436, cell-based, BGB or cisplatin combos, synergistic combos for chromothripsis tumors (AID 1671458; call rule not given here;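 note: cells exposed for 96 hours; 0% = vehicle DMSO and 100% = killing by high DMSO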); details: MDA-MB-436 breast carcinoma growth inhibition, drug combinations, stronger effect = higher value
[13] = UWB1.289_BRCA1 ovarian cancer growth, cell-based, BGB or cisplatin combinations (AID 1671459); details: UWB1.289 BRCA1 ovarian carcinoma, drug combinations, stronger effect = higher value
[14] = drug combination toxicity in non-malignant astrocytes – cell-based, BGB or cisplatin IC20 combos, cytotoxicity control for chromothriptic childhood tumor combination screen (AID 1671460); details: Human astrocytes, viability inhibition, drug combinations, at 0.5 µM, stronger effect = higher value;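 note: cells exposed to compounds for 96 hours before viability readout; 0% = vehicle and 100% = killing control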
[15] = BT084 cell growth, single and combined drugs, ICGC_MB145, cisplatin and BGB IC40 combos (AID 1671461); details: BT084 medulloblastoma cells, drug combinations, stronger effect = higher value;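 note: cells exposed to drugs for 96 hours; 0% = vehicle DMSO and 100% = high DMSO full killing control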
[16] = RCMB18 cell growth, single agent and combined, cisplatin and BGB IC40 combos (AID 1671462); details: RCMB18 medulloblastoma cells, stronger effect = higher value;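 note: cells exposed to compound for four days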
[17] = CRL1545 cell growth, single agent and combined, cisplatin and BGB IC20 combos (AID 1671464); details: CRL1545 osteosarcoma cells, stronger effect = higher value;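 note: cells exposed to compound for 96 hours before readout; 0% = vehicle DMSO and 100% = high DMSO killing control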
[18] = measured here: combination with BGB IC40, at 0.05 µM
[19] = measured here: with BGB IC20 combination, at 0.5 µM
[20] = measured here: with cisplatin IC20 combination, at 0.5 µM
[21] = measured here: combination with cisplatin, at 0.5 µM
[22] = measured here: combination with cisplatin, at 5 µM

## NC(=S)NN=Cc1ncccc1N
[1]; stronger effect = lower value, cell number ratio, induced over uninduced
  fold change: 1.15 (inactive)
[1]; measured here: relative caspase fold change +Dox/-Dox
  fold change: 0.619
[1]; measured here: total cells with miR-34 induction, stronger effect = lower value
  cell count: 1840
[1]; measured here: total cells without miR-34 induction
  cell count: 1600
[2]; MELAS cybrid survival, CellTiter-Glo 48 h, stronger effect = higher value
  z-score: 1.28
[2]; Rieske KO mouse fibroblast survival, CellTiter-Glo 72 h
  z-score: 3.3
[3]; at 0.5 µM, stronger effect = higher value
  inhibition: -16.7% (inactive)
[3]; measured here: combination with BGB IC20, at 0.005 µM
  inhibition: -2.55%
[3]; measured here: combination with BGB IC40, at 0.005 µM
  inhibition: -23%
[3]; [18]
  inhibition: -3.08%
[3]; measured here: combination with cisplatin, at 0.5 µM, stronger effect = higher value
  inhibition: -29.8%
[3]; measured here: combination with cisplatin, at 5 µM, stronger effect = higher value
  inhibition: -31.8%
[4]; BGB combo, at 5 µM
  inhibition: 85%
[4]; at 0.5 µM
  inhibition: 11.9% (inactive)
[4]; cisplatin combo, at 5 µM
  inhibition: 80.1%
[4]; [19]
  inhibition: 3.11%
[4]; [20]
  inhibition: 14.3%
[4]; single agent, at 5 µM
  inhibition: 84.5%
[5]; BGB IC20 combo, at 0.005 µM
  inhibition: -9.24%
[5]; BGB IC40 combo, at 0.005 µM
  inhibition: -38.2%
[5]; BGB IC40 combo, at 0.05 µM
  inhibition: -31.3%
[5]; at 0.5 µM
  inhibition: -16.4% (inactive)
[5]; cisplatin combo, at 0.05 µM
  inhibition: -36.5%
[5]; cisplatin combo, at 0.5 µM
  inhibition: -17.6%
[5]; cisplatin combo, at 5 µM
  inhibition: -14.8%
[5]; measured here: 5 uM single agent, at 5 µM
  inhibition: -38.9%
[6]; at 0.5 µM
  inhibition: -7% (inactive)
[6]; [18]
  inhibition: -3.08%
[6]; [21]
  inhibition: 22.7%
[6]; [22]
  inhibition: -19.1%
[7]; at 0.5 µM
  inhibition: -8.27% (inactive)
[7]; measured here: with BGB IC20, at 0.5 µM
  inhibition: -17.3%
[7]; measured here: with BGB IC20, at 5 µM
  inhibition: 67.1%
[7]; measured here: with cisplatin IC20, at 0.5 µM
  inhibition: -3.68%
[7]; measured here: with cisplatin IC20, at 5 µM
  inhibition: 77.8%
[7]; single agent, at 5 µM
  inhibition: 84.1%
[8]; at 0.5 µM
  inhibition: -55.6% (inactive)
[8]; measured here: combination with BGB at IC20, at 0.5 µM
  inhibition: -6.91%
[8]; measured here: combination with cisplatin at IC20, at 0.5 µM
  inhibition: -62.8%
[9]; at 0.5 µM
  inhibition: -11.3% (inactive)
[9]; measured here: combo with BGB at IC20, at 0.5 µM
  inhibition: -13%
[9]; measured here: combo with cisplatin at IC20, at 0.5 µM
  inhibition: -15.8%
[10]; at 0.5 µM
  inhibition: -4.48% (inactive)
[10]; measured here: inhibition with BGB combination, at 0.05 µM
  inhibition: -19.9%
[10]; measured here: inhibition with cisplatin combination, at 0.05 µM
  inhibition: -12.6%
[11]; at 0.5 µM
  inhibition: -23.1% (inactive)
[11]; [21]
  inhibition: -11.4%
[11]; [22]
  inhibition: -13.5%
[12]; at 0.5 µM
  inhibition: -24% (inactive)
[12]; measured here: BGB combination, at 0.5 µM
  inhibition: -21.8%
[12]; measured here: BGB combination, at 5 µM
  inhibition: 39.5%
[12]; measured here: cisplatin combination, at 0.5 µM
  inhibition: -34.4%
[12]; measured here: cisplatin combination, at 5 µM
  inhibition: 62.7%
[13]; BGB combination, concentration series, at 5 µM
  inhibition: 56.4%
[13]; at 0.5 µM
  inhibition: 0.83% (inactive)
[13]; cisplatin combination, concentration series, at 5 µM
  inhibition: 62.5%
[14]
  inhibition: 13.8% (inactive)
[14]; measured here: combo with BGB IC20
  inhibition: 17.9%
[14]; measured here: combo with cisplatin IC20
  inhibition: 11.3%
[15]; at 0.5 µM
  inhibition: -38.9% (inactive)
[15]; cisplatin combination, at 0.5 µM
  inhibition: -29.3%
[15]; cisplatin combination, at 5 µM
  inhibition: -3.12%
[15]; measured here: BGB IC40 combination 0.05 uM, at 0.05 µM
  inhibition: -31.2%
[15]; single agent, at 5 µM
  inhibition: -27%
[16]; at 0.5 µM
  inhibition: -9.8% (inactive)
[16]; cisplatin combo, at 5 µM
  inhibition: 15.6%
[16]; measured here: BGB IC40 combination, at 0.05 µM
  inhibition: -6.51%
[16]; [21]
  inhibition: 3.15%
[16]; single agent, at 5 µM
  inhibition: -34.2%
[17]; at 0.5 µM
  inhibition: 10.3% (inactive)
[17]; [19]
  inhibition: -9.01%
[17]; [20]
  inhibition: 19.9%
[17]; single agent, at 0.05 µM
  inhibition: 29.3%
[17]; single agent, at 5 µM
  inhibition: 63.9%
